The source of these data is ChEMBL document CHEMBL1157539, “Thousands of chemical starting points for antimalarial lead identification” (Nature, 2010).

The subject of the first assay is Plasmodium falciparum. Description: GSK_TCMDC: Inhibition of Plasmodium falciparum 3D7 in whole red blood cells, using parasite LDH activity as an index of growth. Test compounds present at 2uM. Format: functional.
In general, Inhibition refers to how much of the control response was suppressed. A low value points to little suppression. `COc1ccc(NC(=O)c2ccc(Br)c(C)c2)cc1N1CCN(CCCCc2ccccc2)CC1.O=C(O)C(=O)O` returned an Inhibition of 88%.

Regarding `COc1cccc(NC(=O)NCCNc2ccnc(Nc3ccc(F)cc3)n2)c1`, the Inhibition is 94%.

Turning to `CN(Cc1ccc(C#N)cc1)C1CCN(c2cc(NC(=O)c3cccc(F)c3)ccn2)CC1.O=C(O)C(F)(F)F`, the Inhibition was 83%.

For `Cc1cc(NCCC(=O)Nc2ccccc2)nc(NCCc2cccnc2)n1.O=C(O)C(F)(F)F`, the Inhibition was 84%.

In turn, `Cc1cc(CN2CC[C@H](NC(=O)c3ccc(Cl)c(Cl)c3)C2)ccc1OC1CCN(Cc2ccccc2)CC1.O=C(O)C(F)(F)F` returned an Inhibition of 98%.

The next assay deals with Plasmodium falciparum. As to the kind of experiment: GSK_TCMDC: Inhibition of Plasmodium falciparum Dd2 in whole red blood cells, using parasite LDH activity as an index of growth. Test compounds present at 2uM. Format: functional.
With `COc1ccc2nccc([C@@H](O)CN3CCC(NC(=O)C(c4cc5ccccc5s4)N4CCN(c5ccccc5OC)CC4)CC3)c2c1` (stereo not given in full), the Inhibition was 88%.

For `COc1cc(NC(=O)/C=C/c2ccccc2OC(F)(F)F)cc(OCCN2CCN(CCN3CCOCC3)CC2)c1.O=C(O)C(=O)O`, the Inhibition amounted to 25%.

With `O=C(/C=C/c1ccc(Cl)c(Cl)c1)NCCCCCN1CCC(NC(=O)Nc2ccc(F)c(Cl)c2)CC1`, the Inhibition was determined as 11%.

The compound `O=C(NCCCN1CCOCC1)c1cccc(Nc2nccc(Nc3ccc(Oc4ccccc4)cc3)n2)c1` came in with an Inhibition of 22%.

`CCOC(=O)c1ccc(N2CCN(c3cc(C)ccc3C)CC2)c(NC(=O)Nc2ccc(Cl)c(Cl)c2)c1` registered an Inhibition of 42%.

For `CC(CN1CCN(C)CC1)C(=O)Nc1cccc(-c2ccc(-c3nc4ccccc4[nH]3)cc2)c1` (stereo not given), the Inhibition is listed as 38%.

On to `Cc1cccc2nc(-c3ccc(-c4ccc(NC(=O)Nc5ccsc5)cc4)cc3)[nH]c12`, for which the Inhibition is recorded as 70%.

`Cl.NC1=NC(c2ccccc2)N(c2ccccc2)C(N)=N1` (stereo not given): the Inhibition was determined as 85%.

For `Cc1cc(CNC(=O)[C@H](CC2CCCCC2)Nc2ccc(C#N)c3ccccc23)c(C(F)(F)F)o1.O=C(O)C(F)(F)F`, the Inhibition was 55%.

`COc1ccc(OC)c(-c2cccc(-c3cccc(NC(=O)c4ccc([N+](=O)[O-])o4)c3)n2)c1` displayed an Inhibition of 97%.

Compound `CN1CCC(C(=O)Nc2ccc(-c3cccc(-c4nc5cc(F)ccc5[nH]4)c3)cc2)CC1` returned an Inhibition of 5%.

Take `CC(=O)Nc1ccc(C(=O)Nc2cccc(-c3ccc(-c4nc5cc(F)ccc5[nH]4)cc3)c2)cn1`: the Inhibition is listed as 99%.

`CN(C)CCOc1cc(NC(=O)Nc2ccc(-c3ccncc3)c3ccccc23)ccc1I`: the Inhibition was found to be 46%.

For `Cc1ccc(C(=O)Nc2ccc(F)cc2)cc1-c1nc(NC2CC(C)(C)NC(C)(C)C2)nc2c1ccc(=O)n2-c1c(F)cccc1F`, the Inhibition was determined as 96%.

Compound `O=C(C1CC1c1ccccc1)N(Cc1ccc(-c2ccc(CNCCc3ccccc3)cc2)cc1)C1CCNCC1.O=C(O)C(F)(F)F` (stereo not given) registered an Inhibition of 39%.

Turning to `Nc1ncc(-c2cn[nH]c2)cc1-c1nc2ccc(F)cc2[nH]1`, the Inhibition is 53%.

Consider `Cc1nc(-c2nc(NCCc3c(C)noc3C)ncc2-c2ccsc2)sc1C`, for which the Inhibition is 85%.

The compound `O=C(NCc1ccc(Cl)c(Cl)c1)c1cccc(C2CCCN(Cc3ccc4[nH]cnc4c3)C2)c1` (stereo not given) had an Inhibition of 30%.

Turning to `COc1ccccc1N1CCN(c2cccc3c2nc(-c2cncc(C#N)c2)n3CCNCc2ccccc2)CC1.O=C(O)C(F)(F)F`, the Inhibition amounted to 81%.

Regarding `O=C(Nc1ccc(OC2CCN(Cc3ccccc3)CC2)c(Cl)c1)c1cccs1.O=C(O)C(F)(F)F`, the Inhibition amounted to 95%.

`O=C(Cc1ccccc1)NC(c1ccco1)c1cc(Cl)c2cccnc2c1O` (stereo not given) registered an Inhibition of 93%.

The compound `COc1ccc(CNc2nc(NCc3ccccc3)c3cc(OC)c(OC)cc3n2)cc1OC` showed an Inhibition of 99%.

`CC(=O)Nc1ccc(Cl)c(Cl)c1` came in with an Inhibition of 98%.

On to `CC(=O)Nc1ccc(OCCCCN(Cc2ccccc2C(F)(F)F)c2ccc(C(F)(F)F)c(C#N)c2)c(Cl)c1`, for which the Inhibition is 96%.

With `Cc1ccc(C)c(CC(=O)N2CCC(n3c(C)nc4ccc(F)cc43)CC2)c1`, the Inhibition amounted to 99%.

Regarding `N#Cc1cccc(C(=O)Nc2cccc(-c3ccc(CN4CCCC4)cc3)c2)c1.O=C(O)C(F)(F)F`, the Inhibition is listed as 42%.

`CCN(CC)CCCC(C)Nc1c2cc(OC)ccc2nc2cc(Cl)c([N+](=O)[O-])cc12` (stereo not given) gave an Inhibition of 89%.

In turn, `CCOc1ccc(-c2nc(NC(=O)Cc3cccc(OC)c3)sc2C)cc1` yielded an Inhibition of 28%.

With `CCC1(CC)C(=O)N=C(N2CCCCC2)N(C)C1=O`, the Inhibition amounted to 66%.

`COc1ccc(-c2ccc(NC(=O)c3cccc(F)c3)cc2)cc1CNC(C)C.O=C(O)C(F)(F)F` registered an Inhibition of 14%.

`O=C(Nc1ccc2c(c1)OCO2)NC1CCN(c2ccnc(NCc3ccc(F)cc3)n2)CC1`: the Inhibition came out at 15%.

For `COC(=O)c1cccc(CNCc2cccc(-c3ccc(-c4nc5cccc(C)c5[nH]4)cc3)c2)c1.O=C(O)C(F)(F)F`, the Inhibition amounted to 52%.

In turn, `COc1ccc(CNCc2ccc(F)cc2)cc1-c1ccc(S(=O)(=O)NCCN2CCCC2)c(C)c1.O=C(O)C(F)(F)F` gave an Inhibition of 56%.

For `CCC(CC)(Cc1ccccc1)NC(=O)[C@H](CC1CCCCC1)Nc1ccc(C#N)c2ccccc12.O=C(O)C(F)(F)F`, the Inhibition turned out to be 76%.

The compound `COc1ccc(NC(=O)[C@H](CC(C)C)Nc2cc(C)nc(NCCOc3ccccc3)n2)cc1.O=C(O)C(F)(F)F` returned an Inhibition of 65%.

Compound `COc1ccc(NC(=O)c2ccc(Br)c(C)c2)cc1N1CCN(CCCCc2ccccc2)CC1.O=C(O)C(=O)O` showed an Inhibition of 17%.

Compound `COc1cccc(NC(=O)NCCNc2ccnc(Nc3ccc(F)cc3)n2)c1` yielded an Inhibition of 1%.

On to `CN(Cc1ccc(C#N)cc1)C1CCN(c2cc(NC(=O)c3cccc(F)c3)ccn2)CC1.O=C(O)C(F)(F)F`, for which the Inhibition amounted to 0%.

Take `Cc1cc(NCCC(=O)Nc2ccccc2)nc(NCCc2cccnc2)n1.O=C(O)C(F)(F)F`: the Inhibition was found to be 4%.

Regarding `Cc1cc(CN2CC[C@H](NC(=O)c3ccc(Cl)c(Cl)c3)C2)ccc1OC1CCN(Cc2ccccc2)CC1.O=C(O)C(F)(F)F`, the Inhibition was determined as 29%.
